Rows were chosen to be rich in hits. Some 2.4% of all compounds tested hit in one or more screens of this group.
Prx2 Sm inh: Schistosoma mansoni Prx2 inhibition | S. mansoni Prx2 activity coupled to TGR/GSH (TGR is thioredoxin glutathione reductase), NADPH fluorescence loss, qHTS | Potency, µM | 65,000 compounds, 0.07% hits
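Purified S. mansoni TGR and Prx2 in pH 7.4 phosphate buffer with EDTA and Tween-20 were preincubated with compounds for 15 min. Further NADPH/GSH was added, then a 2.5 mM H2O2 aliquot initiated turnover, followed kinetically by NADPH fluorescence.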
AmpC nodet inh: AmpC beta-lactamase inhibition, detergent-free assay; P00811; AmpC nitrocefin hydrolysis, absorbance 480 nm, no detergent; Potency, µM (top dose mostly 28.7 µM); 71,000 compounds, 1.8% hits; AID 585
Target sequence (P00811 whole entry, looked up): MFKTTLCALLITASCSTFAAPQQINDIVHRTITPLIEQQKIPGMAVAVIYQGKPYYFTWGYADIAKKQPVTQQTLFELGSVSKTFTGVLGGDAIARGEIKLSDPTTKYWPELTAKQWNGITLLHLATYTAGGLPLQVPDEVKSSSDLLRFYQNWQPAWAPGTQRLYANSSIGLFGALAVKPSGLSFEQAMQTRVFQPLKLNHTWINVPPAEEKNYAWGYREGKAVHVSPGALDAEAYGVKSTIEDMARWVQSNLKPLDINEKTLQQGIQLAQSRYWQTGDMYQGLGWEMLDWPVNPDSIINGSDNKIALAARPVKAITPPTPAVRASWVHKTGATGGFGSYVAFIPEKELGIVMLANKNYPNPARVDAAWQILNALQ
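AmpC in 20 mM phosphate buffer pH 7.0 was preincubated 15 min at room temperature with compounds. Nitrocefin (800 uM stock) was then added and hydrolysis followed at 480 nm every 20 s for 4 min.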
AmpC det inh: AmpC beta-lactamase inhibition, detergent assay | 71,000 compounds, 0.09% hits | purified AmpC, nitrocefin hydrolysis with detergent | P00811 | Potency, µM (highest dose often 28.7 µM); active = well fitted curve in the direction sought with a large enough effect; inconclusive = small, poorly fitted or top-dose-only effect
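E. coli AmpC (5.3 nM) in 20 mM phosphate pH 7.0 with 0.01% Triton X-100, preincubated 15 min RT with compound; nitrocefin (2 uL of 800 uM stock) hydrolysis followed by 480 nm absorbance every 20 s over 4 min.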
Anthrax LT inh: anthrax lethal toxin internalization inhibition; Potency, µM (series often up to 40 µM), hits mostly inhibitors; AID 912; 70,000 compounds, 0.67% hits; Cells, anthrax lethal toxin internalization, FRET ratio (460/530); also: nearly all actives have a fitted effect of over 50% in size
Of the large screens only hits and unclear results are named; the others gave an inactive call; [ ] = dose if it differs, or a comment. Unless noted, calls follow the shape of the full dose curve.

COc1ccc(OCC(O)CN2CCCCC2)cc1 (stereo not given)	AmpC nodet inh 4µM[single pt active]
CNc1nc(-c2cccc(NS(C)(=O)=O)c2)nc2ccccc12	none
COc1cccc(-c2nc(NCc3ccccc3OC)c3ccccc3n2)c1	Anthrax LT inh 12.6µM
CCOC(=O)C(C(=O)OCC)c1cc(Br)c2noc3c2c1C(=O)c1ccccc1-3	Prx2 Sm inh 0.53, Anthrax LT inh inconclusive
COC(=O)[C@@]1(Cc2ccccc2)[C@H]2c3cc(C(=O)N4CCCC4)n(Cc4ccc(OC)c(OC)c4)c3C[C@H]2CN1C(=O)c1ccccc1	Anthrax LT inh inconclusive
COc1ccc(C2C(C(C)=O)=C(C)Nc3ncnn32)cc1OC (stereo not given)	Anthrax LT inh inconclusive
CCCCn1c(=S)[nH]c2c(oc3ccc(Cl)cc32)c1=O	AmpC nodet inh 6.31µM
O=c1cc(-c2ccccc2O)oc2c(O)c(O)ccc12	Prx2 Sm inh inconclusive, AmpC nodet inh inconclusive, Anthrax LT inh inconclusive
O=C(c1ccccc1C(=O)N1CCN(c2ccccc2F)CC1)N1CCN(c2ccccc2F)CC1	none (no result: Prx2 Sm inh)
COC(=O)c1nnn(Cc2ccccc2)c1N	none
CCCCn1c(NCCO)nc2ccccc21	AmpC nodet inh 3.2µM[single pt active]
ClC1=C(Cl)C2(Cl)C3C(Cl)C=CC3C1(Cl)C2(Cl)Cl (stereo not given)	Anthrax LT inh 15.8µM (no result: Prx2 Sm inh)
CCCn1c(NCc2cc(C)ccc2O)nc2ccccc21	none (no result: Prx2 Sm inh)
CCN1C(=O)[C@H]2[C@H]3[C@H](O)[C@H](O)C/C(=N/OCC(C)C)[C@@H]3CC[C@@H]2C1=O	none (no result: Prx2 Sm inh, AmpC nodet inh, AmpC det inh)
Nc1nc(-c2ccc(Cl)c(Cl)c2)c(-c2ccncc2)s1	none (no result: Prx2 Sm inh, AmpC nodet inh, AmpC det inh)
N[C@@H]1CCc2cc(O)c(O)cc2C1	Anthrax LT inh inconclusive
CCCCn1c(NCc2ccccc2O)nc2ccccc21	AmpC nodet inh 4µM[single pt active]
COc1ccc(N2CCN(C(=O)c3cc4c(-c5ccc(Cl)cc5)nn(C)c4s3)CC2)cc1	AmpC nodet inh 3.98µM[single pt active], Anthrax LT inh inconclusive
CCCN(CCC)CCCNC(=O)c1cc2cc3ccc(OC)cc3nc2o1	Anthrax LT inh inconclusive
C[C@H](N)c1cccc(Cl)c1Cl	none
O=C(Nc1nccs1)C1CCCN(S(=O)(=O)c2cccnc2)C1 (stereo not given)	AmpC nodet inh 4µM[single pt active]
CCC(=O)N1CCN(c2ccc(NC(=O)c3cc4ccccc4o3)cc2Cl)CC1	Anthrax LT inh 10µM
COc1ccc(C(=O)Oc2ccc3c(c2)OCO3)cc1OC	Anthrax LT inh 7.9µM (no result: Prx2 Sm inh)
COc1ccc(-n2c(=O)c(-c3cccs3)nc3cnc(Oc4ccccc4)nc32)cc1	Anthrax LT inh inconclusive
COc1ccc(S(=O)(=O)Cc2ccc(C(=O)N3CCc4ccccc4C3)o2)cc1	AmpC nodet inh 3.2µM[single pt active]
COc1ccc(C(c2c(O)ccc3ccccc23)N2CCOCC2)c(OC)c1 (stereo not given)	Anthrax LT inh 6.31µM
CCC(C)c1ccc2oc(-c3ccc(NC(=O)c4ncn[nH]4)cc3)nc2c1 (stereo not given)	AmpC nodet inh 12.6µM[single pt active], Anthrax LT inh inconclusive
CCNc1ncc2ncc(=O)n(CCOC)c2n1	Anthrax LT inh inconclusive
COc1cccc(C2CC(c3ccc(F)cc3)Nc3nc(N)nn32)c1 (stereo not given)	AmpC nodet inh 2.51µM[single pt active]
O=C(CSc1nnc(-c2ccc(Cl)cc2)o1)N1CCN(c2ccccc2)CC1	AmpC nodet inh 10µM[single pt active]
CC1CCCCN1CCNC(=O)c1cc2c(=O)n(C)c3ccccc3c2n1C (stereo not given)	Anthrax LT inh 2.51µM
COc1cccc(C(c2nnnn2CCc2ccccc2)N2CCN(c3ccccc3)CC2)c1OC (stereo not given)	Anthrax LT inh inconclusive
COc1cccc(-c2cc(NCc3ccccc3)ncn2)c1	AmpC nodet inh 5µM, AmpC det inh 7.9µM
CC1(C)S[C@@H]2[C@H](NC(=O)[C@@H](N)c3ccccc3)C(=O)N2[C@H]1C(=O)O[C@H]1OC(=O)c2ccccc21	AmpC nodet inh 0.04µM, AmpC det inh inconclusive
CC1(C)S[C@@H]2[C@H](NC(=O)[C@@H](N)c3ccc(O)cc3)C(=O)N2[C@H]1C(=O)O	AmpC nodet inh 1.3µM, AmpC det inh 0.32µM
COc1ccc(S(=O)(=O)Cc2ccc(C(=O)N3CCN(Cc4ccccc4)CC3)o2)cc1	none
Cc1ccc2[nH]c(=O)c(CN(CCc3ccccc3)C(c3nnnn3Cc3ccco3)C(C)C)cc2c1 (stereo not given)	AmpC nodet inh 5µM, Anthrax LT inh inconclusive
C=C(C)[C@@H]1CN[C@H](C(=O)O)[C@H]1CC(=O)O	none
Nc1nc(N2CCCCC2)nc2ccccc12	Anthrax LT inh 20µM
O=C(CSc1nc(-c2ccccc2)cs1)Nc1nccs1	AmpC nodet inh 10µM
NC(N)=NCCC[C@H](NC(=O)CC1(CC(=O)N2CCN(C3c4ccccc4NC(=O)c4ccccc43)CC2)CCCC1)C(=O)NCCn1c(=O)n(-c2ccccc2)n(-c2ccccc2)c1=O (stereo not given in full)	none (no result: Prx2 Sm inh, AmpC nodet inh, AmpC det inh)
O=C(CCCN1CCC2(CC1)C(=O)N(CCc1ccc(N=C=S)cc1)CN2c1ccccc1)c1ccc(F)cc1	Anthrax LT inh inconclusive
COc1ccccc1CNc1nc(-c2ccc3c(c2)OCO3)nc2ccccc12	AmpC nodet inh inconclusive, Anthrax LT inh 12.6µM
CSC([N-]/N=C/c1cccc(C)n1)=[S]=[Cu].CS[C@H]([S-])[N-]/N=C/c1cccc(C)n1	Anthrax LT inh inconclusive
CCn1cc(C(=O)N2CC(C)CC(C)C2)c(=O)c2cc(S(=O)(=O)N(C)C)ccc21 (stereo not given)	none
CN1CCN(c2ccc([N+](=O)[O-])c3[nH]o[n+](=O)c23)CC1	Anthrax LT inh inconclusive
O=C(OCC(=O)c1cccs1)c1ccc(NC(=O)c2ccco2)cc1	AmpC nodet inh 15.8µM[single pt active]
c1ccc(-c2nc(N3CCCCCC3)c3ccccc3n2)nc1	Anthrax LT inh inconclusive (no result: Prx2 Sm inh)
COc1ccccc1-c1nnc(SCC(=O)NCc2c(C)c(Cl)cc(C(C)C)c2O)o1	Anthrax LT inh 10µM
COc1ccccc1CNc1nc(-c2cccc(C#N)c2)nc2ccccc12	AmpC nodet inh inconclusive, Anthrax LT inh inconclusive
COc1ccc(-c2nc3cnc(N4CCN(C)CC4)nc3n(Cc3cccc(OC)c3)c2=O)cc1	Anthrax LT inh inconclusive
Cc1cc(C(=O)NCCN2CCCCC2C)n(-c2ccccc2)n1 (stereo not given)	none
O=C(Cn1c(=O)oc2ccccc21)N1CCN(c2ccc(N3CCOCC3)nn2)CC1	AmpC nodet inh 2.51µM[single pt active]
Oc1ccc2c3c1O[C@@H]1[C@@H](O)CC[C@]4(O)[C@H](C2)N(CC2CCC2)CC[C@@]314	none
COc1cccc(NC(=O)c2nnn(CCc3ccccc3)c2N)c1	AmpC nodet inh 4µM[single pt active], Anthrax LT inh inconclusive
COc1ccc(NC(=O)Nc2nnc(N3CCC(C)CC3)s2)cc1OC	AmpC nodet inh 4µM[single pt active]
COc1ccc2nc3sc(C(=O)NCc4cccs4)c(N)c3cc2c1	AmpC nodet inh 13µM
Nc1nc2c(s1)CCc1c-2cnn1-c1ccccc1	Anthrax LT inh 10µM
CC1=C2[C@H](/C=C(\C)C(=O)O)CC[C@@H](C)[C@H]2CC1	none (no result: Prx2 Sm inh)
C[Si](C)(C)Cl	none (no result: Prx2 Sm inh)

High-throughput results (PubChem BioAssay)
